{"source": "PubChem BioAssay AID687014", "about": "(The Scripps Research Institute Molecular Screening Center, 2013)", "note": "In all, about 370,000 compounds went through this assay and about 6,800 (1.8%) were called active.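 The calls were made as follows: active = activation above a cutoff set at the mean of all screened compounds plus 3 SD (cut at about 10% in these data); inactive = the rest.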 The full list was thinned out, with actives kept by preference."}
{"system": "Nuclear hormone receptor DAF-12 (Heterodera glycines), GAL4 fusion", "assay": "H. glycines DAF-12 receptor agonists, primary screen, cell-based, luminescence, HEK293, GAL4 fusion, UAS-luciferase (AID 687014);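 also: 0% = DMSO wells and 100% = sodium butyrate wells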", "details": "HEK293 GAL4-hgDAF12 UAS-luciferase reporter, agonist luminescence; at 6.8 µM; hits give high values; normalized to butyrate control"}
{"smiles": "O=C(NCCC1=CCCCC1)c1ccc(Cl)c([N+](=O)[O-])c1", "activation": "4.8% (inactive)"}
{"smiles": "CCOCCCNC(=O)c1cc2c(=O)n3ccccc3nc2s1", "activation": "3.33% (inactive)"}
{"smiles": "CC(=O)Nc1ccc(OC[C@@H](O)CN2CCC(C(O)(c3ccccc3)c3ccccc3)CC2)cc1", "activation": "2.46% (inactive)"}
{"smiles": "O=C(NCCS(=O)(=O)N1CCN(c2ccccc2F)CC1)c1ccc(Br)o1", "activation": "0.09% (inactive)"}
{"smiles": "COc1cc(N/C=C2\\CC(=O)NC(C)=C2C#N)cc(OC)c1OC", "activation": "-2.99% (inactive)"}
{"smiles": "CN(C)C(=O)c1ccc(NC(=O)COC(=O)c2cc3c(s2)CCCCC3)cc1", "activation": "2.42% (inactive)"}
{"smiles": "COc1ccc(C(=O)O/N=C(\\N)c2ccccn2)cc1[N+](=O)[O-]", "activation": "17.4% (active)"}
{"smiles": "NC(=O)c1ccccc1N=Cc1ccc2ccccc2c1", "activation": "14.3% (active)"}
{"smiles": "CC(=O)c1cc(-c2ccc3ccccc3c2)c(=O)n2c1CCC2", "activation": "0.58% (inactive)"}
{"smiles": "COC(=O)C1CN(CC(C)C)CCS(=O)(=O)N1Cc1ccc(C)cc1", "note": "(stereo not given)", "activation": "-0.71% (inactive)"}
{"smiles": "O=C(CCc1c[nH]c2ccccc12)NCCOc1ccccc1", "activation": "3.15% (inactive)"}
{"smiles": "CCN1C(=O)[C@@H]2[C@@H](c3ccc(-c4cccc(Cl)c4)cc3)N3CCC[C@@]3(C(=O)OC)[C@@H]2C1=O", "activation": "-0.28% (inactive)"}
{"smiles": "Cc1nc(N2CCOCC2)sc1C(=O)NN", "activation": "-4.56% (inactive)"}
{"smiles": "CC(C)N1CCCCC(NC(=O)c2ccc3ccccc3c2)C1=O", "note": "(stereo not given)", "activation": "-0.24% (inactive)"}
{"smiles": "O=C(NCc1ccccc1)[C@H]1CCCN1C(=O)[C@@H]1CCCN1C(=O)c1ccc(Cl)cc1Cl", "activation": "5.91% (inactive)"}
{"smiles": "CCCCCCCCNS(=O)(=O)/C=C/c1cc(C)ccc1CNC(=O)OC(C)(C)C", "activation": "0.08% (inactive)"}
{"smiles": "CC(=O)Nc1ccc(NC(=O)CSc2nnnn2C2CCCCC2)cc1", "activation": "0.66% (inactive)"}
{"smiles": "C=CC[C@]12C[C@@]3(O[C@H](c4ccc(C(F)(F)F)cc4)N=C3C[C@H](c3ccc(OC)cc3)[C@H]1C)N(C1CCN(Cc3ccccc3)CC1)C2=O", "activation": "0.9% (inactive)"}
{"smiles": "Cc1nn(-c2ccccc2)c2[nH]c(C(F)(F)F)cc(=O)c12", "activation": "0.5% (inactive)"}
{"smiles": "COC(=O)[C@H](CC(C)C)NS(=O)(=O)c1c(F)cccc1F", "activation": "-0.44% (inactive)"}
{"smiles": "COC(=O)CC1CCc2cc(C)cc(C(CC(C)C)NC(=O)[C@H](CC(C)C)NC(=O)OCc3ccccc3)c2O1", "note": "(stereo not given in full)", "activation": "-1.05% (inactive)"}
{"smiles": "CC(C)C(=O)Nc1oc(-c2ccccc2)cc1C#N", "activation": "-0.28% (inactive)"}
{"smiles": "CC(=O)Nc1cnc(-c2ccc(O)cc2C)cn1", "activation": "0.71% (inactive)"}
{"smiles": "Cc1nc(NC(=O)c2ccc3c(c2)OCCO3)ccc1Br", "activation": "7.16% (inactive)"}
{"smiles": "Cc1[nH]nc2c1C(c1ccc(Br)cc1)NC2=O", "note": "(stereo not given)", "activation": "0.07% (inactive)"}
{"smiles": "CCOC(=O)[C@@]12CN(C(=O)OC(C)(C)C)CC=C1N(Cc1ccc(OC)cc1)C(=O)[C@H]2CC(=O)NCc1ccc(OC)c(OC)c1", "activation": "-0.18% (inactive)"}
{"smiles": "O=[N+]([O-])c1cc(S(=O)(=O)N2CCCC2)ccc1NN=C1CCCC1", "activation": "15.3% (active)"}
{"smiles": "CC1CN/C(=C\\C(=O)c2ccc(Br)cc2)C(=O)N1", "note": "(stereo not given)", "activation": "10.5% (active)"}
{"smiles": "CCCCCCCCN1C(=O)[C@@H](CC(=O)NCc2ccc(C)o2)C[C@@]2(C(=O)OC)C1=C[C@H](C(C)(C)C)O[C@@H]2C", "activation": "-0.08% (inactive)"}
{"smiles": "Cn1c(NC(=O)c2ccccc2)nc2ccccc21", "activation": "15.2% (active)"}
{"smiles": "O=S(=O)(c1cccs1)N1CCCc2nc(-c3ccc(Br)cc3)ccc21", "activation": "-0.93% (inactive)"}
{"smiles": "COC(=O)c1ccccc1Oc1c(F)c(F)nc(N2CCOCC2)c1F", "activation": "-0.09% (inactive)"}
{"smiles": "CC(=O)c1cccc(NC(=O)[C@@H](NC(N)=O)C(C)C)c1", "activation": "-2.72% (inactive)"}
{"smiles": "Cc1ccc(N2C(=O)c3ccccc3C2(O)c2ncc[nH]2)cc1", "note": "(stereo not given)", "activation": "0.14% (inactive)"}
{"smiles": "Cc1cc(NC(=O)C(C)N2C(=O)c3ccccc3S2(=O)=O)no1", "note": "(stereo not given)", "activation": "-0.78% (inactive)"}
{"smiles": "Brc1ccc(-c2nnc(-c3ccccc3)o2)o1", "activation": "11.2% (active)"}
{"smiles": "Cc1cc(NC(=O)CSc2nnnn2-c2ccc(F)cc2)no1", "activation": "1.39% (inactive)"}
{"smiles": "O=C(OCc1ccc(-c2ccccc2)cc1)c1cccc(O)c1", "activation": "7.53% (inactive)"}
{"smiles": "O=C(CSc1nc2ccccc2s1)N=Nc1c(O)[nH]c2ccccc12", "activation": "-2.84% (inactive)"}
{"smiles": "O=C(NCC1CCCO1)c1cc2c(s1)CCCC2", "note": "(stereo not given)", "activation": "7.29% (inactive)"}
{"smiles": "COC(=O)[C@@]12CCCCC3=C1N(CCC3)C(=O)[C@H]2CC(=O)NCc1cccc2ccccc12", "activation": "-3.73% (inactive)"}
{"smiles": "O=C(CN1CCc2cc3c(cc2C1)OCCCO3)Nc1ccccc1", "activation": "-3.88% (inactive)"}
{"smiles": "O=S1(=O)c2ccc(Br)cc2-n2nncc2CN1Cc1cccc(Cl)c1", "activation": "6.32% (inactive)"}
{"smiles": "COc1ccc(C2CC(c3ccccc3)=NN2C(=O)c2ccc(Cl)c([N+](=O)[O-])c2)cc1", "note": "(stereo not given)", "activation": "-2.91% (inactive)"}
{"smiles": "c1ccc(CN=C2Nc3ccccc3CS2)nc1", "activation": "15% (active)"}
{"smiles": "CCOc1ccc(NC(=O)N(CCC(C)C)C(C)c2ccco2)cc1", "note": "(stereo not given)", "activation": "-1.26% (inactive)"}
{"smiles": "C=CCN(Cc1ccc2c(c1)OCO2)C(C#CC1CC1)C(C)(C)C", "note": "(stereo not given)", "activation": "0.18% (inactive)"}
{"smiles": "CC(=O)c1ccc(Nc2nc(C(N)c3ccccc3)cs2)cc1", "note": "(stereo not given)", "activation": "2.66% (inactive)"}
{"smiles": "COc1ccc(C2=Nc3cc(C)ccc3OC2)cc1", "activation": "15.9% (active)"}
{"smiles": "Cc1ccc(-c2noc(CNC(=O)c3ccoc3C)n2)cc1", "activation": "-0.34% (inactive)"}
{"smiles": "COCC(=O)N1CCCC(C(=O)c2ccc(C(F)(F)F)cc2)C1", "note": "(stereo not given)", "activation": "-2.29% (inactive)"}
{"smiles": "CC(=O)N1CCc2cc(S(=O)(=O)NCCC(=O)N3CCCC3)ccc21", "activation": "0.07% (inactive)"}
{"smiles": "O=C(NCc1ccccc1)[C@@H]1CCCN1C(=O)[C@H]1CCCN1C(=O)c1cccc(Cl)c1", "activation": "2.12% (inactive)"}
{"smiles": "CCOc1ccc(NC(=O)c2ccc(NC(=O)C3CCCO3)cc2)cc1", "note": "(stereo not given)", "activation": "-1.61% (inactive)"}
{"smiles": "COc1cccc(NC(=O)CSc2nccn(-c3ccc4c(c3)OCCO4)c2=O)c1", "activation": "0.16% (inactive)"}
{"smiles": "O=C1NC[C@@H](Cc2ccc(O)cc2)N(CCc2cccc(F)c2)C1=O", "activation": "18.6% (active)"}
{"smiles": "Nc1ccc(C(=O)Nc2ccccc2N)cc1", "activation": "66.9% (active)"}
{"smiles": "CNc1cncc(-c2cccc(C(=O)N3CCOCC3)c2)n1", "activation": "-2.58% (inactive)"}
{"smiles": "CCC(NC(=O)C1C2C=CC3(CN(Cc4ccccc4)C(=O)C13)O2)c1ccccc1", "note": "(stereo not given)", "activation": "-3.86% (inactive)"}
{"smiles": "CCCCn1nnnc1C(c1cc2ccccc2o1)N(C)Cc1ccc(Cl)c(Cl)c1", "note": "(stereo not given)", "activation": "4.88% (inactive)"}
{"smiles": "O=C(c1cc(-c2cccs2)on1)N1CCCCC1", "activation": "10.8% (active)"}
{"smiles": "O=C(O)C1CC=CCC1C(=O)NCCc1ccccc1", "note": "(stereo not given)", "activation": "-1.34% (inactive)"}
{"smiles": "CCCc1cc(C(=O)Nc2ccc(Cl)cn2)cs1", "activation": "12.9% (active)"}
{"smiles": "CCOc1ncccc1C(=O)Nc1ccc2c(c1)OCCO2", "activation": "-3.84% (inactive)"}
{"smiles": "Cc1nc2cc(NC(=O)Nc3cccc(F)c3)ccc2n1C", "activation": "14.2% (active)"}
{"smiles": "CC(=O)Nc1cccc(C(=O)OCC(=O)c2ccc3c(c2)OCO3)c1", "activation": "17.4% (active)"}
{"smiles": "O=C(CCc1ccccc1)Nc1ncc([N+](=O)[O-])s1", "activation": "11.2% (active)"}
{"smiles": "Cc1nc2ccc(C(=O)N3CCN(C(=O)C(C)(C)C)CC3)cc2n1C1CCCC1", "activation": "-0.38% (inactive)"}
{"smiles": "COc1cc(/C=N/O)ccc1OCc1ccc([N+](=O)[O-])cc1", "activation": "19.8% (active)"}
{"smiles": "CCNC(=O)C1(C)CCN(C(=O)c2ccccc2)C1", "note": "(stereo not given)", "activation": "2.75% (inactive)"}
{"smiles": "C/C(=N\\NC(=O)CSc1nc2ccccc2c(=O)n1-c1ccccc1C)c1cccs1", "activation": "-2.57% (inactive)"}
{"smiles": "CC(c1ccc(N)cc1)c1cn(C)c2ccccc12", "note": "(stereo not given)", "activation": "-1.36% (inactive)"}
{"smiles": "O=C(CSC(=S)N1CCOCC1)c1ccccc1", "activation": "10.7% (active)"}
{"smiles": "O=c1c2c(nc3cc(-c4cccc(Cl)c4)[nH]n13)CCCC2", "activation": "18.1% (active)"}
{"smiles": "COc1ccc2c(C(C)c3ccc(N)cc3)cn(C)c2c1", "note": "(stereo not given)", "activation": "0.29% (inactive)"}
{"smiles": "CC(=O)Nc1ccc(NC(=O)c2ccc3c(c2)C(=O)N(c2ccccc2C)C3=O)cc1", "activation": "0.55% (inactive)"}
{"smiles": "Cc1ccc(Cc2c(-c3ccc(Cl)cc3)nc3c4ccccc4ccn23)cc1", "activation": "4.25% (inactive)"}
{"smiles": "Cc1ccc(NC(=O)N2c3ccccc3SC2c2ccco2)c(C)c1", "note": "(stereo not given)", "activation": "-2.03% (inactive)"}
{"smiles": "O=C(CSc1nnc(-c2cccc(Cl)c2)n1Cc1ccco1)Nc1ccc(OCc2ccccc2)cc1", "activation": "-1.62% (inactive)"}
{"smiles": "CCOC(=O)c1sc(/N=C/Nc2nc(C)c(C(=O)OCC)s2)nc1C", "activation": "0.82% (inactive)"}
{"smiles": "O=C(NCCc1c[nH]c2ccccc12)OCc1cn(-c2c(F)cccc2F)nn1", "activation": "-0.77% (inactive)"}
{"smiles": "CCOC(=O)c1cccnc1NC(=O)c1ccncc1", "activation": "2.56% (inactive)"}
{"smiles": "COC(=O)c1c(C(=O)OC)c(-c2cccc(C)c2)n2c1CS(=O)C2", "note": "(stereo not given)", "activation": "2.79% (inactive)"}
{"smiles": "O=C(NCCCn1ccnc1)c1cc(Br)c(Br)s1", "activation": "1.27% (inactive)"}
{"smiles": "COc1ccc(C(=O)OCCN2CCN(C3CN(Cc4cn(Cc5ccccc5F)nn4)S(=O)(=O)C3)CC2)cc1OC", "note": "(stereo not given)", "activation": "-1.46% (inactive)"}
{"smiles": "CCC(=O)Nc1sc(C(=O)Nc2ccccc2)c(C)c1C(=O)OC", "activation": "13.4% (active)"}
{"smiles": "CC(OC(=O)Cc1ccc(F)cc1)C(=O)N1CCc2ccccc21", "note": "(stereo not given)", "activation": "0.83% (inactive)"}
{"smiles": "CCCNC(=O)Nc1ccc2c(c1)C(=O)N(C)[C@H]1CC[C@H](CC(=O)NCC3CCCCC3)O[C@@H]1CO2", "activation": "2.46% (inactive)"}
{"smiles": "C=C1C(C(C)C)N(C)C2=NC(c3ccccc3)CC(=O)N12", "note": "(stereo not given)", "activation": "-2.06% (inactive)"}
{"smiles": "CC(C)(C)n1nc2c(c1NC(=O)c1ccc(S(=O)(=O)N3CCCC3)cc1)CS(=O)C2", "note": "(stereo not given)", "activation": "-0.9% (inactive)"}
